Rows were chosen to be rich in hits. Some 10% of all compounds tested hit in one or more screens of this group.
GLS inh – qHTS for Inhibitors of Glutaminase (GLS); Glutaminase kidney isoform, mitochondrial (Homo sapiens), O94925; AID 624170, 2012; hit rate 0.21% among 410,000; GLS enzymatic activity, qHTS titration; Potency, µM (series often up to 45.5 µM), inactives show at the highest dose activity change, negative = inhibition, actives largely listed as inhibitors; note: % is set by controls: 0 for no effect and ±100 for the full control effect
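Compounds were pin-transferred onto hKGA, after which L-glutamine (1 mM solution) and a detection mix of glutamate oxidase, HRP and Amplex Red were added. Initial and 30 min RT fluorescence reads were collected.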
JMJD2A Tudor inh – qHTS Assay for Inhibitors of JMJD2A-Tudor Domain; Lysine-specific demethylase 4A (Homo sapiens), O75164; Potency, µM (top dose mostly 114 µM), inactives show top-dose activity change, negative = inhibition, hits mostly inhibitors; hit rate 4.4% among 390,000; AlphaScreen JMJD2A-Tudor / H3K4me3 peptide binding; AID 504339, 2011; note: % is set by controls: 0 for no effect and ±100 for the full control effect; nearly all actives have a fitted effect of over 50% in size
Target sequence (O75164 whole entry, looked up, the tested form may be a part): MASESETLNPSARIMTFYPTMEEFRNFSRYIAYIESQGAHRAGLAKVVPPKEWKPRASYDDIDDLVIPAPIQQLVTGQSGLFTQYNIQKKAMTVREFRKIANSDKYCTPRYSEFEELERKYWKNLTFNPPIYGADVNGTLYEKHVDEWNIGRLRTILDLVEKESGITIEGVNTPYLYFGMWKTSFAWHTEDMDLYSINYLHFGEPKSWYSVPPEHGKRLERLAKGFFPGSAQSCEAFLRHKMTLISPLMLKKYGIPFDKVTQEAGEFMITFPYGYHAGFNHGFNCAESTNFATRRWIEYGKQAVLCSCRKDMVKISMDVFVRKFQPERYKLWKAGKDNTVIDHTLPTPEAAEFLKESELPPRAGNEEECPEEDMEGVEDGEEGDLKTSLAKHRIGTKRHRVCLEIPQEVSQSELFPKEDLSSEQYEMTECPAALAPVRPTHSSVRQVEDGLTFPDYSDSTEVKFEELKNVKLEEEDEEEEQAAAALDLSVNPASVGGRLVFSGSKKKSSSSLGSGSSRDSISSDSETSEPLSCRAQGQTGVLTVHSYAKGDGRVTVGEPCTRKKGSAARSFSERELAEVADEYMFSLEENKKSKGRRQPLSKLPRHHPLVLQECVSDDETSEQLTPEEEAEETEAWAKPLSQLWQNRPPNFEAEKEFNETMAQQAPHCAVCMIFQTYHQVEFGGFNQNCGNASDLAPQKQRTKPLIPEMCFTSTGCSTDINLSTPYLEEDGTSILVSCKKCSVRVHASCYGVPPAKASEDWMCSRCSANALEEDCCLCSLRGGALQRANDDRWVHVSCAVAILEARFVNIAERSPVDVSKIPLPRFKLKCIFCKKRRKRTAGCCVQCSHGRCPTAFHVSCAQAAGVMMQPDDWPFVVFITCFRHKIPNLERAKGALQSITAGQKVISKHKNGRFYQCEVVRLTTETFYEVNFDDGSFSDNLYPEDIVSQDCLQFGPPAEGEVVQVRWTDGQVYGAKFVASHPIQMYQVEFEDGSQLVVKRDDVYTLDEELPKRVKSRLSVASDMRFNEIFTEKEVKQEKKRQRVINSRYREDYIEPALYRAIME
L3MBTL1 inh – qHTS Assay for the Inhibitors of L3MBTL1; Lethal(3)malignant brain tumor-like protein 1 (Homo sapiens), Q9Y468; AlphaScreen L3MBTL1–H3K9me1 peptide binding; Potency, µM (highest dose often 57.1 µM), without a hit: at the top dose activity, negative = inhibition, hits mostly inhibitors; hit rate 0.66% among 230,000; AID 485360, 2010; note: % is set by controls: 0 for no effect and ±100 for the full control effect; nearly all actives have a fitted effect of over 60% in size
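Displacement of a biotinylated histone H3(1-15) peptide monomethylated at Lys9 (75 nM) from L3MBTL1 (50 nM) was measured by AlphaScreen after a 30 min room-temperature compound incubation; cefsulodin titration served as intraplate control.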
G9a block – qHTS Assay for Inhibitors of Histone Lysine Methyltransferase G9a | G9a H3K9 monomethylation, AlphaScreen, 2 h | Potency, µM (doses to about 102 µM), for the others: top-dose activity, negative = inhibition, usual class: inhibitors | hit rate 8.8% among 350,000 | Histone-lysine N-methyltransferase EHMT2 (Homo sapiens), Q96KQ7; note: % is set by controls: 0 for no effect and ±100 for the full control effect; nearly all actives have a fitted effect of over 75% in size
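Methyltransferase reactions run at room temperature for 2 h (20 nM enzyme, 500 nM biotin-H3K9 peptide, 20 uM SAM) after a 15 min compound preincubation; product detected by AlphaScreen beads and anti-H3K9me1 antibody.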
HP1b chromo inh – HTS for Inhibitors of HP1-beta Chromodomain Interactions with Methylated Histone Tails | Potency, µM (series often up to 114 µM), inactives show at the top dose activity change, negative = inhibition, actives largely listed as inhibitors | AID 540317, 2011 | hit rate 0.56% among 390,000 | Chromobox protein homolog 1 (Homo sapiens), P83916 | AlphaScreen HP1-beta / biotin-H3K9me3 peptide binding; note: nearly all actives have a fitted effect of over 70% in size
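HP1-beta protein (50 nM final) preincubated 30 min at room temperature with biotinylated H3(1-18)K9me3 peptide (50 nM) in PBS pH 7.4, 0.01% Tween-20, then compound added for 30 min. AlphaScreen streptavidin donor/nickel chelate acceptor beads (10 ug/mL final), 30 min dark, luminescence read.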
BAZ2B block – qHTS Assay for Inhibitors of BAZ2B; Bromodomain adjacent to zinc finger domain protein 2B (Homo sapiens), Q9UIF8; AlphaScreen BAZ2B-H3K14Ac peptide displacement; Potency, µM (highest dose often 114 µM), for inactives: at the top dose activity change, negative = inhibition, actives largely listed as inhibitors; hit rate 4.4% among 360,000; AID 504333, 2011; note: % is set by controls: 0 for no effect and ±100 for the full control effect; nearly all actives have a fitted effect of over 60% in size
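Multi-concentration screen (max 110 uM) measuring displacement of acetylated histone H3 peptide from BAZ2B by AlphaScreen, using 50 nM protein, 50 nM peptide and 10 ug/mL streptavidin donor plus Ni-chelate acceptor beads.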
The depositor's hits bear a star; ? = inconclusive; / = no result given; ! = not confirmed by another sample; [ ] = dose if it differs, or a comment. Calls come from the whole dose curve; as a rule, active = well fitted curve in the direction sought with a large enough effect; inconclusive = small, poorly fitted or top-dose-only effect, or another doubt; inactive = no such curve, though single readings can be large; an effect the other way counts as inactive or inconclusive. Potency is the fitted concentration of half-maximal effect.

SMILES	GLS inh	JMJD2A Tudor inh	L3MBTL1 inh	G9a block	HP1b chromo inh	BAZ2B block
Cc1ccccc1/C=N/Nc1nc2ccccc2c(=O)n1O	10%	-4%	/	14µM*	-14%	-14%
COc1cc(C2c3sc(=O)[nH]c3SC3C(=O)N(c4ccc(C)cc4)C(=O)C32)ccc1O (stereo unspecified)	31%	-32%	-15%	?	1%	?
Cc1cccc(N2CCN(C(=O)c3ccc4c(Cl)c5c(nc4c3)CCCC5)CC2)c1C	-7%	-17%	/	-2%[59 µM]	8%	-18%
Cc1cc(/C=C2/C(=O)NN(c3ccccc3)C2=O)c(C)n1-c1cccc(O)c1	0%	-32%	?	22µM*	-6%	?
COc1ccc(NC(=S)NCc2ccc(S(N)(=O)=O)cc2)c(OC)c1	33%	-4%	7%	7.1µM*	-11%	5%
C/C(CC(=O)NCc1ccccc1)=N\NC(N)=S	12%	?	/	3.2µM*	-16%	-14%
COCCNc1nnc(SCC(=O)N(C)c2c(N)n(Cc3ccccc3)c(=O)[nH]c2=O)s1	-7%	-10%	11%	22µM*	24%	-1%
N#CC(=C(\N)Sc1ccccc1N)/C(C#N)=C(/N)Sc1ccccc1N	/	/	/	32µM*	/	/
CC(/C=C1\SC(=S)N(CCC(=O)Nc2nc(C)cs2)C1=O)=C\c1ccccc1	0%	40µM*	/	?	-16%	?
O=C(CC(=O)c1cc(Cl)ccc1O)c1ccccc1	0%	-24%	-5%	8%[12.7 µM]	6%	-3%
COc1ccc(CN=C2NN=C(c3cccc(OC)c3)CS2)cc1	1%	-31%	?	?	2%	?
CCCCN1C(=O)N(C)C2NC(=O)NC21 (stereo unspecified)	9%	-7%	/	0%[12.7 µM]	27%	-23%
COc1ccccc1OCC(=O)Nc1ccc2c(c1)OCO2	-3%	?	/	-19%	-8%	50µM*
Cc1ccc(NC(=O)Cn2c(=O)oc3cc(S(=O)(=O)N4CCCCCC4)ccc32)cc1Cl	-5%	-9%	/	-3%[59 µM]	25%	1%
O=c1cc(CN2CCN(Cc3ccccc3)CC2)c2ccc(O)c(O)c2o1	?	?	/	35µM*	4%	40µM*
CC[C@@H]([C@H](C)O)n1ncn(-c2ccc(N3CCN(c4ccc(OCC5CO[C@@](Cn6cncn6)(c6ccc(F)cc6F)C5)cc4)CC3)cc2)c1=O (stereo partly specified)	3%	/	/	/	/	/
Cc1ccn2c(Nc3ccccc3)c(-c3ccccn3)nc2c1	-27%	50µM*	/	42%[59 µM]	27%	20µM*
CC(C)CC(NC(=O)C(COC(C)(C)C)NC(=O)C(Cc1ccc(O)cc1)NC(=O)C(CO)NC(=O)C(Cc1c[nH]c2ccccc12)NC(=O)C(Cc1cnc[nH]1)NC(=O)C1CCC(=O)N1)C(=O)NC(CCCN=C(N)N)C(=O)N1CCCC1C(=O)NNC(N)=O (stereo unspecified)	47%	/	/	-31%[12.7 µM]	/	/
COc1ccc(N2CCCC2)c(NC(=O)c2ccc([N+](=O)[O-])o2)c1	13µM*	28µM*	/	?	35µM*	14µM*
Nc1nc2ccccc2n1/N=C/c1cccnc1	8%	-4%	/	/	30%	/
CCOc1ccc(CCNC(=O)CSc2n[nH]c(N)n2)cc1OCC	-2%	18µM*	/	8.9µM*	?	-23%
COc1cc(/C=C2\SC(=Nc3ccccc3)NC2=O)cc(Cl)c1O	7%	?	/	45µM*	-14%	-32%
COC(=O)CN1C(=O)CSc2ccc(S(=O)(=O)Nc3cccc(Cl)c3C)cc21	5%	-9%	/	-8%[59 µM]	37%	-9%
COCCn1c(=S)[nH]c2cc(C(=O)NCC3CCCO3)ccc2c1=O (stereo unspecified)	-4%	18µM*	2%	?	24%	?
Cc1cc(C)[n+](-c2ccc(Oc3ccccc3)c(S(=O)(=O)[O-])c2)[nH]1	/	50µM*	-3%	?	9%	-17%
SMILES	GLS inh	JMJD2A Tudor inh	L3MBTL1 inh	G9a block	HP1b chromo inh	BAZ2B block
COc1ccc(CCC(=O)NCc2ccc3c(c2)CCN3C(=O)c2ccc(Cl)cc2)cc1	-12%	-15%	/	12%[59 µM]	11%	0%
COc1ccc(Cl)cc1NC(=O)Cn1c2ncccc2c(=O)n1-c1ccc(C)c(C)c1	7%	?	/	8%[59 µM]	15%	-1%
CCCSc1cc(NCCOC(=O)CCC)c([N+](=O)[O-])c2nonc12	-3%	-32%	-15%	?	-23%	-37%
O=C(O)c1ccc(Cl)c(NC(=S)NC(=O)c2ccccc2[N+](=O)[O-])c1	12%	-3%[57.1 µM]	/	32µM*	-1%	-1%
Cc1ccc(-c2ccc(C3C4C=CCC(C)C4C(=O)N3Cc3ccccc3)c(F)c2)cc1 (stereo unspecified)	/	-10%	/	/	11%	/
COc1cccc(CNC(=O)c2ccc3c(c2)S(=O)(=O)N=C2CCCCCN23)c1	-1%	-10%	/	27%	25%	-15%
O=C(Oc1csc(=S)n1C(=O)c1ccccc1)c1ccccc1	31%	35µM*	/	1µM*	50µM*	?
C#CCOCCOCCOCCNc1nc(N2CCN(C(=O)[C@H](CCCCN)n3cc([C@@H](N)C(C)CC)nn3)CC2)nc(N2CCN(C(=O)[C@H](CCCCN)n3cc([C@@H](N)CC(C)C)nn3)CC2)n1 (stereo partly specified)	-11%	?	0%	?	23%	71µM*
COc1ccc(N2CCN(CC(O)COc3ccc(F)cc3)CC2)cc1 (stereo unspecified)	41%	?	/	16µM*	-8%	?
O=C(CSc1cccc[n+]1[O-])Nc1ccc2c(c1)OCCO2	0%	-8%	-1%	25%[0.0925 µM]	36%	-5%
O=C(CCc1ccccc1)N(Cc1cccnc1)c1nc2c(F)cc(F)cc2s1	-20%	-17%	/	4%[59 µM]	35%	-2%
COc1cccc(N2CCN(C(=O)c3c(C)oc4ncnc(N5CCCCC5)c34)CC2)c1	-10%	-3%	/	-19%[59 µM]	-2%	-35%[57.1 µM]
CCOC(=O)c1[nH]nc(-c2cc(CC)c(O)cc2O)c1-c1cscn1	8%	89µM*	-6%	/	26%	?
CC1=NN(c2ccccc2)C(=O)C1C(=O)c1ccc(Cl)cc1 (stereo unspecified)	4%	-12%	0%	40µM*	77%	-28%
COc1ccc(OC)c(CNC(=O)c2cc(S(=O)(=O)N3CCC(C)CC3)cn2C)c1	3%	-29%	/	9%[59 µM]	9%[57 µM]	?
CCCN1CCCc2cc(CN(CCCN3CCOCC3)C(=O)Nc3ccc(OCC)cc3)ccc21	17%	28µM*	/	13µM*	?	40µM*
Cc1nc(COC(=O)c2cc(O)c3ccccc3c2O)cs1	20%	-8%[11.4 µM]	-9%	3.2µM*	?	/
CCN/N=C(\Cc1nc2ccccc2[nH]1)c1ccccc1	-26%	-31%	-2%	16%	31%	-7%
CC(C)(C)NC(=O)NC(=O)CSc1nnc(COc2ccccc2Cl)o1	6%	-12%	/	?	23%	-36%
CN(C)CC[C@@H](c1ccc(Br)cc1)c1ccccn1	2%	-7%	/	16µM*!	28%	/
